# Experimental data published in paper PMC11062922 (Nature Chemical Biology, 2023).
# Like-named read-outs stand apart in the source and are kept apart here.
# Legend:
# Parameters in all cases: species or system human, MV4-11 + K-562 + COLO205 + SK-N-BE2 + OVCAR-8
# CHEK1 = conditions: read-out: apparent Kd, n = 1
# PIM1 = conditions: read-out: apparent Kd, compound concentrations: 100 nM and 1000 nM (sheet 'Samples'), n = 1
# EIF2AK1 = conditions: read-out: apparent Kd, n = 1
# FGFR1 = conditions: read-out: apparent Kd, n = 1
# MAP3K4 = conditions: read-out: apparent Kd, n = 1
# NUAK2 = conditions: read-out: apparent Kd, compound concentrations: 100 nM and 1000 nM (sheet 'Samples'), n = 1
# TAOK3 = conditions: read-out: apparent Kd, compound concentrations: 100 nM and 1000 nM (sheet 'Samples'), n = 1
# SPR = conditions: read-out: apparent Kd; compound concentrations: 100 nM and 1000 nM (sheet 'Samples'), CATDS: 2.8512814896169001E-2; n = 1
# MET = conditions: read-out: apparent Kd; compound concentrations:100 nM and 1000 nM (sheet 'Samples'); n = 1
# MST1R = conditions: read-out: apparent Kd, compound concentrations: 100 nM and 1000 nM (sheet 'Samples'), n = 1
# AKT3 = conditions: read-out: apparent Kd; compound concentrations: 100 nM and 1000 nM (sheet 'Samples'), CATDS: 1.96345458497789E-2; n = 1
# STK11 = conditions: read-out: apparent Kd; compound concentrations: 100 nM and 1000 nM (sheet 'Samples'), CATDS: 6.0653418391634698E-2; n = 1
# MAP4K3 = conditions: read-out: apparent Kd, n = 1
# FECH = conditions: read-out: apparent Kd, n = 1
# PRKCA = conditions: read-out: apparent Kd, compound concentrations: 100 nM and 1000 nM (sheet 'Samples'), n = 1
# PRKCQ = conditions: read-out: apparent Kd, compound concentrations: 100 nM and 1000 nM (sheet 'Samples'), n = 1
# CDC42 = conditions: read-out: apparent Kd; compound concentrations: 100 nM and 1000 nM (sheet 'Samples'), CATDS: 3.5970497134968603E-2; n = 1
# [1] = compound concentrations:100 nM and 1000 nM (sheet 'Samples')
smiles,measurement,setting,value
COc1ccc(Nc2nccc(N3CCC(NC(=O)Nc4ccc5c(c4)OCO5)C3)n2)cc1 (centres unmarked) [GSK1379745A],potency estimated from few doses,"CHEK1; compound concentrations: 100 nM and 1000 nM (sheet 'Samples'), CATDS: 3.4900444296342099E-2",2070 nM
same,potency estimated from few doses,PIM1; CATDS: 4.3475641275587597E-2,1260 nM
CCN(CC)CCOc1ccc(Nc2ncc3cc(-c4c(Cl)cccc4Cl)c(=O)n(C)c3n2)cc1 [SB-601273],potency estimated from few doses,EIF2AK1; [1],802 nM
same,potency estimated from few doses,FGFR1; [1],388 nM
same,potency estimated from few doses,MAP3K4; [1],640 nM
CN1C(=O)c2ccccc2N(C)c2nc(Nc3cnn(C4CCNCC4)c3)ncc21 [XMD-17-51],potency estimated from few doses,NUAK2; CATDS: 1.40993766530741E-2,1630 nM
same,potency estimated from few doses,TAOK3; CATDS: 4.0612086764621601E-2,78.3 nM
Cc1ccc(O)cc1Nc1ccnc2cc(-c3ccccn3)ccc12.Cl [GW440139A],potency estimated from few doses,SPR,683 nM
CS(=O)(=O)Cc1ccc(Nc2nccc(-c3c(-c4cccc(NC(=O)C5CCCCC5)c4)nn4ncccc34)n2)cc1 [GSK350559A],potency estimated from few doses,MET,1780 nM
CS(=O)(=O)CCNCc1ccc(-c2ccc3ncnc(Nc4ccc(OCc5cccc(F)c5)c(C(F)(F)F)c4)c3c2)o1 [GW576484X],potency estimated from few doses,MST1R; CATDS: 4.8936571303095901E-2,2070 nM
Cl.Cl.Cl.c1ccc(Oc2ccc(Nc3ccnc4cc(-c5ccc(CN6CCNCC6)o5)ccc34)cc2)nc1.c1ccc(Oc2ccc(Nc3ccnc4cc(-c5ccc(CN6CCNCC6)o5)ccc34)cc2)nc1 [GW567142A],potency estimated from few doses,AKT3,1220 nM
NC(=O)c1cccc(Nc2nccc(Nc3cccc4[nH]ncc34)n2)c1 [GW782612X],potency estimated from few doses,STK11,342 nM
CC(C)c1nc(-c2cccc(NS(=O)(=O)c3ccccc3)c2)c(-c2ccnc(Nc3ccc4c(c3)CN(C)CC4)n2)s1 [GSK1649598A],potency estimated from few doses,"EIF2AK1; compound concentrations: 100 nM and 1000 nM (sheet 'Samples'), CATDS: 1.2049138134939999E-2",2290 nM
same,potency estimated from few doses,"MAP4K3; compound concentrations: 100 nM and 1000 nM (sheet 'Samples'), CATDS: 1.29423166532144E-2",1570 nM
same,potency estimated from few doses,TAOK3; CATDS: 1.6812822211495999E-2,600 nM
O=C1N=C(NCCc2cccc(Cl)c2)S/C1=C\c1ccc2ncccc2c1 [RO4509201-000],potency estimated from few doses,"FECH; compound concentrations: 100 nM and 1000 nM (sheet 'Samples'), CATDS: 5.2952837559238602E-2",2080 nM
Cn1cc(C2=C(c3cn(CCCO)c4ccccc34)C(=O)NC2=O)c2ccccc21 [RO0317377-000],potency estimated from few doses,PRKCA; CATDS: 0.117489729482602,1240 nM
same,potency estimated from few doses,PRKCQ; CATDS: 9.7872401763747702E-2,2020 nM
Cc1cccc(Nc2nc(NCCN)ncc2C(N)=O)c1 [GSK1292139B],potency estimated from few doses,PRKCA; CATDS: 7.8456539991917998E-2,1100 nM
O=C1N=C(NCc2cccs2)SC1Cc1ccc2ncccc2c1 (centres unmarked) [RO4629078-000],potency estimated from few doses,"CHEK1; compound concentrations: 100 nM and 1000 nM (sheet 'Samples'), CATDS: 9.1517924527920996E-3",847 nM
same,potency estimated from few doses,"FGFR1; compound concentrations: 100 nM and 1000 nM (sheet 'Samples'), CATDS: 7.8188916788292304E-3",1400 nM
same,potency estimated from few doses,NUAK2; CATDS: 9.28769092053984E-3,813 nM
same,potency estimated from few doses,PRKCQ; CATDS: 4.8799216922885302E-2,52.1 nM
COc1cc(Nc2ccnc3cc(-c4ccncc4)ccc23)cc(OC)c1OC.Cl [GW494610A],potency estimated from few doses,"FECH; compound concentrations: 100 nM and 1000 nM (sheet 'Samples'), CATDS: 2.4367792327904599E-2",1070 nM
same,potency estimated from few doses,MST1R; CATDS: 2.33652063903033E-2,1280 nM
CN1CCN(Cc2ccc(-c3ccc4c(Nc5ccc(Oc6ccccn6)cc5)ccnc4c3)o2)CC1 [GW567140X],potency estimated from few doses,CDC42,1290 nM
Cn1cc(-c2cnc(N)c3c(-c4ccc5c(c4)CCN5C(=O)Cc4ccccc4)csc23)cn1 [GSK2593074A],potency estimated from few doses,MAP4K3; [1],1570 nM
Cn1cc(-c2ccc3c(c2)CCN3C(=O)Cc2cccc(Cl)c2)c2c(N)ncnc21 [GSK2606590A],potency estimated from few doses,"EIF2AK1; compound concentrations: 100 nM and 1000 nM (sheet 'Samples'), CATDS: 0.41818384912394302",679 nM
O=S(=O)(CCOCc1ccc(-c2ccc3ncnc(Nc4ccc(OCc5cccc(F)c5)c(Cl)c4)c3c2)o1)c1ccccc1 [GW615311X],potency estimated from few doses,PIM1; CATDS: 3.06146278904708E-2,1120 nM
COc1cc(/C=N/Nc2ncnc3[nH]ncc23)ccc1O [GW578748X],potency estimated from few doses,CHEK1; [1],592 nM
COc1cc2ncn(-c3cc(OCc4ccncc4)c(C(N)=O)s3)c2cc1OC [GSK336313A],potency estimated from few doses,FECH; [1],2250 nM
N#Cc1cnc2cc(-c3cnc(CNCCN4CCOCC4)s3)ccc2c1Nc1ccc(Oc2ccccc2)cc1 [GW664114X],potency estimated from few doses,"MAP3K4; compound concentrations: 100 nM and 1000 nM (sheet 'Samples'), CATDS: 5.1499823560292202E-2",914 nM
